In PubChem BioAssay (EPA / NIEHS) one finds outcome and AC50 data, which are given here for 40 compounds.

Active and inactive are the calls of the source. The calls were made as follows: active = hit-call score of the fitted dose curve at least 0.9, where 1 is the maximum; inactive = score below 0.9.

Sequence of Cellular tumor antigen p53 (Homo sapiens) (P04637 whole entry, looked up): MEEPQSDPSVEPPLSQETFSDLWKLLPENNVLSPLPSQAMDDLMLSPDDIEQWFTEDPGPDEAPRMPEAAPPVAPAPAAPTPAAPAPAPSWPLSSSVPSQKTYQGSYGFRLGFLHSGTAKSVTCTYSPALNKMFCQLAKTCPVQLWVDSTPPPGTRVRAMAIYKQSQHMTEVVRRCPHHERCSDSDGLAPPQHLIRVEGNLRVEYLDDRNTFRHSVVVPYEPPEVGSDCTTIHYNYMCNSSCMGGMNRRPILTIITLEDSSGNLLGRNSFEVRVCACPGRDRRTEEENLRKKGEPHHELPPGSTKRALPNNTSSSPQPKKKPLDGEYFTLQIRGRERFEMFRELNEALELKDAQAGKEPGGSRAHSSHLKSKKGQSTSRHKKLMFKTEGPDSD

Read-out in this test: Cellular tumor antigen p53 (Homo sapiens) (UniProt P04637)
The test can be described thus: LTEA_HepaRG_TP53: Life Technologies and Expression Analysis (LTEA) Assay for Tumor Protein P53 (TP53) using HepaRG (AID 2283537). As to conditions: mRNA level, 48 h; actives raise or lower the signal. The procedure: LTEA_HepaRG is a cell based, multiplexed-readout assay that uses HepaRG, a human liver cell line, with measurements taken at 48 hours after chemical dosing on a 96-well plate.LTEA_HepaRG_TP53 is one of 102 assay component(s) measured in the LTEA HepaRG cell culture assay. It is a marker of Oxidative Stress.Data from the assay component LTEA_HepaRG_TP53 was analyzed into 1 endpoint. This assay endpoint, LTEA_HepaRG_TP53, was analyzed with bidirectional fitting relative to DMSO as the negative control and baseline of activity. Using a type of inducible reporter, measures of mRNA induction for gain or loss-of-signal activity can be used to understand regulation of transcription factor activity. To generalize the intended target to other relatable targets, this assay endpoint is annotated to the dna binding intended target family, where the subfamily is tumor suppressor.
A total of 1060 chemcials from the ToxCast library were tested in eight-point concentration-response experiments. Cell culture and cytotoxicity assays were conducted at Thermo Fisher Scientific's Custom Services facility (Madison, WI). A single lot of human HepaRG cells (Thermo Fisher Scientific, Frederick, MD) was used for the cell culture experiments. 96-well format collagen type I coated plates of human HepaRG cells were prepared using established methods. Briefly, cryopreserved HepaRG cells were thawed, plated at a density of approximately 100,000 cells/well in HepaRG Thaw, Plate, and General Purpose media (HPRG770, Thermo Fisher Scientific), and incubated for 48 hours. 0.5% DMSO was selected as vehicle control to balance the requisite need of DMSO in HepaRG cultures to maintain differentiation (for example, baseline metabolism, proportions of hepatocytes vs. cholangiocytes), while enabling further hepatic receptor pathway activation (for example, PXR and CAR) in response to chemical exposure. 48 hours after plating, the culture medium was replaced with HepaRG Serum-Free Incudtion Media. Cells were exposed to each test chemical in duplicate and maintained in CO2 incubators for another 48 hours. Chemical plates were thawed to room temperature and 200x concentrations of treatment groups were prepared. 8-point conentration-reponse curves were made with the highest exposure at 100 uM, followed by half-log dilutions, all in 0.5% DMSO. Each test plate contained variouse controls, induction positive controls (1mM phenobarbital), cytotoxicity positive controls ([…] aflatoxin B1), vehicle controls (0.5% DMSO), and total lysis controls (0.5% DMSO). Cell morphology images were taken using an Essen IncuCyte FLR automated microscope, with six 96-well plates imaged in about 24 minutes. Images were captured and exported and JPEG files. Spent culture media was transfered to black-well plates for the LDH assay, and remaining media was sorted at -80 C for later use. Cells were treated with RLT buffer and frozen until shipped for gene expression analysis. Total RNA was isolated from the cell suspension in 75 uL of Buffer RLT (Qiagen, Germantown, MD 20874) by Quintiles/Expression Analysis (Durham, NC) using a custom isolation procedure. Total RNA from each plate well was transferred to a preamplification plate. Fluidigm's 96.96 Dynamic ArrayTM (Fluidigm, Amsterdam, the Netherlands) technology was used for gene expression analyses by quantitative reverse transcription polymerase chain reaction (qRT-PCR, performed by Quintiles/Expression Analysis, Durham, NC)89. Standard TaqManTM Assays (Applied Biosystems/ThermoFisher Scientific, Foster City, CA) were used to assess the expression of 93 genes selected based on their selectivity and sensitivity to important hepatic receptors known to be modulated by environmental chemicals; importance in human hepatocyte functionality; and hepatotoxicity. […]
With `CCOC(=O)COc1cc(-c2nn(C)c(OC(F)F)c2Cl)c(F)cc1Cl`, the call was inactive. Still for that read-out and setting: in the case of `CCC(=O)Nc1ccc(Cl)c(Cl)c1` it was “inactive”; in that of `CCCCN(CC)c1c([N+](=O)[O-])cc(C(F)(F)F)cc1[N+](=O)[O-]`, “inactive”. The same measure, in the same setting: as for `S=C1NCCN1`, the entry is “inactive”; as for `COc1cccc(C(=O)NN(C(=O)c2cc(C)cc(C)c2)C(C)(C)C)c1C`, “inactive”; as for `CCOP(=S)(OCC)Oc1cc(C)nc(C(C)C)n1`, “inactive”. Still for that read-out and setting: in the case of `CC(C1CC1)C(O)(Cn1cncn1)c1ccc(Cl)cc1` (stereo not given) it was “inactive”. As to `COP(=O)(OC)C(O)C(Cl)(Cl)Cl` (stereo not given), the result was inactive. Take `FC(F)C(F)(F)OCC(Cn1cncn1)c1ccc(Cl)cc1Cl` (stereo not given): the AC50 was 31.5 µM (active).

As for `CN1COCN(Cc2cnc(Cl)s2)C1=N[N+](=O)[O-]`, the outcome was inactive. Same read-out and setting: in the case of `C#CC(C)(C)NC(=O)c1cc(Cl)cc(Cl)c1` it was “inactive”; in that of `CC(C)=CC1C(C(=O)OCN2C(=O)C3=C(CCCC3)C2=O)C1(C)C` (stereo not given), “inactive”; in that of `CCCCSP(=O)(SCCCC)SCCCC`, “inactive”.

On to `COP(=O)(NC(C)=O)SC` (stereo not given), for which the result was inactive. Same read-out and setting: as for `COP(=O)(OC)SCn1c(=O)oc2cc(Cl)cnc21`, the entry is “inactive”; as for `CCOC(=O)CC(SP(=O)(OC)OC)C(=O)OCC` (stereo not given), “inactive”; as for `CN(C)C(=O)Nc1cccc(C(F)(F)F)c1`, “inactive”. On the same count and under the same terms, in the case of `CC(=NC#N)N(C)Cc1ccc(Cl)nc1` it was “inactive”; in that of `CN(C)NC(=O)CCC(=O)O`, “inactive”. On the same count and under the same terms, in the case of `CCCSP(=O)(OCC)Oc1ccc(Br)cc1Cl` (stereo not given) it was “inactive”; in that of `CNc1cnn(-c2cccc(C(F)(F)F)c2)c(=O)c1Cl`, “inactive”. On to `CNC(=O)ON=C(C)SC`, for which the call was inactive. Same read-out and setting: as for `COc1ccc(C(=CC(=O)N2CCOCC2)c2ccc(Cl)cc2)cc1OC`, the entry is “inactive”; as for `CCC(CC)Nc1c([N+](=O)[O-])cc(C)c(C)c1[N+](=O)[O-]`, “inactive”. The same measure, in the same setting: as for `CNC(=O)ON=C(SC)C(=O)N(C)C`, the entry is “inactive”; as for `CC(COc1ccc(Oc2ccccc2)cc1)Oc1ccccn1` (stereo not given), “inactive”. On the same count and under the same terms, as for `CC1=NNC(=O)N(/N=C/c2cccnc2)C1`, the entry is “inactive”. For `CC1(C(=O)Nc2ccc(O)c(Cl)c2Cl)CCCCC1`, the call was inactive. As to `CSc1nnc(C(C)(C)C)c(=O)n1N`, the call was inactive. Same read-out and setting: in the case of `CCCCOC(=O)[C@@H](C)Oc1ccc(Oc2ccc(C#N)cc2F)cc1` it was “inactive”. For `Cc1cc(C2CC2)nc(Nc2ccccc2)n1`, the call was inactive. The same measure, in the same setting: in the case of `N#CSCSC#N` it was “inactive”; in that of `CCOP(=S)(OCC)Oc1ccc2c(C)c(Cl)c(=O)oc2c1`, “inactive”; in that of `C#CCC1=C(C)C(OC(=O)C2C(C=C(C)C)C2(C)C)CC1=O` (stereo not given), “inactive”. The same measure, in the same setting: in the case of `Cc1nn(-c2cc(NS(C)(=O)=O)c(Cl)cc2Cl)c(=O)n1C(F)F` it was “inactive”; in that of `CC(Oc1cccc(Cl)c1)C(=O)O` (stereo not given), “inactive”. As for `O=c1ccc(=O)[nH][nH]1`, the compound was classed as inactive. The same measure, in the same setting: in the case of `CNC(=O)Oc1cccc2c1OC(C)(C)O2` it was “inactive”; in that of `C[N+]1(C)CCCCC1`, “inactive”. With `CC[C@H](C)[C@H]1O[C@]2(C=C[C@@H]1C)C[C@@H]1C[C@@H](C/C=C(\C)[C@@H](O[C@H]3C[C@H](OC)[C@@H](O[C@H]4C[C@H](OC)[C@@H](NC)[C@H](C)O4)[C@H](C)O3)[C@@H](C)/C=C/C=C3\CO[C@@H]4[C@H](O)C(C)=C[C@@H](C(=O)O1)[C@]34O)O2`, the AC50 is 86.7 µM (active).

By AC50 is commonly meant the concentration giving half of the maximal activity seen.
